# Results: ChEMBL document CHEMBL4513216, “Probing the Open Global Health Chemical Diversity Library for Multistage-Active Starting Points for Next-Generation Antimalarials” (ACS Infect Dis, 2020)
# Hit rate of the full screen: of about 69,000 compounds, about 8,600 (12%) showed an effect of 50% or more. The sample holds strong results, similar compounds and a random draw of the others, so the mix is not that of the screen.
# System: Plasmodium berghei
# Experiment: Screen against P. berghei liver stage (PbLuc), transformed with Luciferase, at 10uM
# Type: functional, HepG2
# Settings: tested at 10 uM
row,SMILES,INHIBITION
1,Cc1nc(CNCc2ccc(N3CCN(C)CC3)nc2)cs1,29.1%
2,CC(=O)NCC(=O)N1CCC2(CC1)NC(=O)CC2c1cnn(C)c1 (stereo not given),43.1%
3,CCCN1C(=O)[C@@H]2CC[C@H]1CN(S(=O)(=O)c1cccc(Cl)c1)C2,-26.8%
4,CC(C)(C)c1ncc(C(=O)NCCNc2ncccn2)s1,-39.3%
5,c1cncc(N2CCCC3(CCN(CC4CCCO4)CC3)C2)c1 (stereo not given),3.58%
6,Cc1nc(O)cc(C2CCCN2CCO)n1 (stereo not given),13.5%
7,CCC(O)CN1CCN(C(=O)C2(c3ccc(C)c(OC)c3)CC2)CC1 (stereo not given),-6.34%
8,CC1CN(C(=O)Nc2cccc(CN3CCOC3=O)c2)CCO1 (stereo not given),-43.9%
9,O=C(NC1CCN(C2CC2)CC1)c1cn(-c2ccc(Cl)cc2)nn1,-6.51%
10,Cn1ccc(C(=O)NCCOc2ccc3c(c2)OCO3)cc1=O,-3.54%
11,c1ccc(OC2C[C@@H]3CN(Cc4cnccn4)C[C@@H]3C2)cc1 (stereo not given in full),-15.3%
12,O=S(=O)(C1CC1)N1CCC2(CC1)CN(Cc1nccs1)CCO2,23.3%
13,O=C(NCCCNC(=O)c1cccc(O)c1)Nc1ccc(Cl)cc1,45.5%
14,COc1ccc(CN2CCC3(CC2)CCN(CC2CC2)C3=O)cc1,52.4%
15,Cc1noc(C)c1CN1CCO[C@H]2CN(Cc3cccnc3)C[C@H]21,14.6%
16,CCc1nn(-c2cc(Oc3ccccc3)nc(C)n2)c(N)c1C#N,31.8%
17,Nc1nc2c(c(NC(=O)Nc3ccccc3)n1)CCCC2,32.1%
18,O=S(=O)(C1CC1)N1Cc2[nH]nc(COCC3CC3)c2C1,36.4%
19,CN(C)Cc1cccc(C(=O)N2CCCC(n3cncn3)C2)c1 (stereo not given),29.2%
20,CC(C)(C)c1nc(CN2CCCC2Cn2cccn2)no1 (stereo not given),60.5%
21,Cc1noc2ncc(S(=O)(=O)N3CCCC(C)(C)CC3)cc12,36.1%
22,O=C1NC2(CCNCC2)CC1c1cccnc1 (stereo not given),52.3%
23,CC(=O)Nc1ccc(CN(C)Cc2snnc2C)cc1,34.6%
24,CC(=O)N1CCCN(C(=O)NCCCn2cncn2)CC1,-10.895%
25,CCC(CC#N)n1ccc(C(F)(F)F)n1 (stereo not given),21.9%
26,Cc1ccc(C(=O)Nc2nn[nH]n2)s1,2.61%
27,Cc1cnc(N2CCOC3(CCCN(c4ncccn4)C3)C2)nc1 (stereo not given),0.804%
28,CN1CCN(CCOc2ccc(NC(=O)c3ccoc3)cc2)CC1,-6.99%

row,SMILES,INHIBITION
1,O=C(CN1CCCC1Cn1cncn1)Nc1nncs1 (stereo not given),-8.66%
2,CS(=O)(=O)N1CCOCC2(CCN(C(=O)c3cnccn3)CC2)C1,-6.23%
3,O=C1O[C@@H]2CN(c3ccncc3)C[C@@H]2N1CCCc1ccc(F)cc1,75.2%
4,O=S(=O)(N1CCCCCC1)N1CCN(Cc2ccc(F)cc2Br)CC1,71.2%
5,CCN(CC)C(=O)Cn1ccc2cc(NC(=O)NC3CC3)ccc21,-22.91%
6,CCC(C)c1csc(NC(=O)Cc2csc(-c3nnc[nH]3)n2)n1 (stereo not given),93.4%
7,COc1ccc(OC)c(CCNC(=O)CCC2CCCO2)c1 (stereo not given),38.3%
8,Cc1ccc(CN2Cc3cnn(C)c3C(COCC3CC3)C2)o1 (stereo not given),54.4%
9,Cn1ncc2c1NC(=O)CC2c1ccccc1Cl (stereo not given),54.5%
10,CCc1cc(N2CC(N3CCCCC3C)C2)n2nccc2n1 (stereo not given),12.8%
11,CO[C@H]1CCN(Cc2nccs2)C[C@@H]1Cc1ccccc1,69.5%
12,O=C(c1ccc(Cl)cc1)N1CCn2c(nn(-c3cccc(Cl)c3)c2=O)C1,54%
13,CNc1ncccc1CN1CCCCC1c1ccnc(N)n1 (stereo not given),32.3%
14,O=C1COc2ccc(Cl)cc2CN1CC1CC1,-8.66%
15,COc1cccc(CCC2CCCN(C(C)=O)C2)c1 (stereo not given),-10.9%
16,COc1ccc(C)cc1C(=O)N1C[C@@H](CN(C)CCO)[C@@H](CO)C1,56.9%
17,Cn1cc(C(=O)N2CCCC2c2[nH]ncc2C(N)=O)cn1 (stereo not given),7.52%
18,CN1CCN(c2ccc(Cl)cc2NC(=O)c2ccco2)CC1,35.1%
19,O=C(Nc1cccc(CNCc2cccnc2)c1)C1CCCC1,39.65%
20,CCCc1noc(CCC(=O)N2CCCC2c2cccc(OC)c2)n1 (stereo not given),-34%
21,O=C(NC1CC1)[C@H]1C[C@H]2OCC[C@H]2N(Cc2ccc(F)cc2)C1,-15.3%
22,Cc1nn(C)c(C)c1CNC(=O)c1cc(NC(=O)C2CC2)n(C)n1,31.35%
23,Cc1cnc(C(=O)N2Cc3ccccc3OC3(CCOCC3)C2)cn1,-6.92%
24,Cc1cc(CN2CCCC2)cc(Oc2ccc(C(F)(F)F)cn2)c1,61.9%
25,CC(C)S(=O)(=O)N1CCC(Cc2cccc(C(=O)O)c2)C1 (stereo not given),1.37%
26,c1cnc(C2CCCN2c2cnccn2)cn1 (stereo not given),42.4%
27,Cc1nc(C2CCCN(C(=O)c3ccc(OCC4CC4)nc3)C2)no1 (stereo not given),8.64%
